Among the data in the antibiotic and cytotoxicity screens of Wong et al. (2023) are cytotoxicity call values, retold here.

Molecules are shown by their SMILES. Screen size: about 39,000 compounds; about 3,300 (8.5%) were called active. This is one part of a sample in which actives are shown more often than they occur.

The test relates to HepG2. In words: cytotoxicity call (relative viability < 0.9). The note with it: 10 µM.
As to `CO[C@@H]1CN(C)C(=O)c2cc(NC(=O)Nc3cccc(Cl)c3)ccc2OC[C@H](C)N(C(=O)Nc2c(C)noc2C)C[C@@H]1C`, the cytotoxicity call was “inactive”. Consider `O=C(CCCCCCC(=O)Nc1ccccc1O)N/N=C/c1cc(Br)c(O)c(Br)c1`, for which the cytotoxicity call was “inactive”. Regarding `CNC[C@@H]1OCCCC[C@H](C)Oc2ccc(NS(=O)(=O)c3cn(C)cn3)cc2C(=O)N([C@@H](C)CO)C[C@@H]1C`, the cytotoxicity call is “inactive”. The entry for `C[C@@H]1CCCCO[C@H](CN(C)Cc2ccncc2)[C@H](C)CN([C@@H](C)CO)C(=O)c2cc(NC(=O)Nc3cccc4ccccc34)ccc2O1` is “active”; for `Cc1nn2cc(CN)nc2s1` it is “inactive”; for `C[C@@H]1CCCCO[C@@H](CN(C)CC2CCCCC2)[C@H](C)CN([C@H](C)CO)C(=O)c2cc(NC(=O)Nc3ccc(F)cc3)ccc2O1` it is “active”. With `C[C@H](CO)N1C[C@H](C)[C@H](CN(C)S(=O)(=O)c2ccc(F)cc2)Oc2ncc(C#Cc3ccc(F)cc3)cc2C1=O`, the cytotoxicity call is “active”. The entry for `COc1cccc([C@@H](N)c2ccccc2)c1` is “inactive”. The entry for `C[C@@H]1CN([C@@H](C)CO)C(=O)c2c(c3ccccc3n2C)-c2ccccc2CO[C@H]1CN(C)Cc1ccccc1C(F)(F)F` is “inactive”; for `Cc1cc(C(=O)Nc2cccc3c2O[C@H](CN(C)C(=O)NC(C)C)[C@@H](C)CN([C@@H](C)CO)C3=O)n(C)n1` it is “inactive”; for `COc1ccc(CN(C)C[C@H]2OCCCC[C@@H](C)Oc3ccc(NC(=O)NC4CCCCC4)cc3C(=O)N([C@@H](C)CO)C[C@@H]2C)cc1` it is “inactive”. Consider `Cc1ccc(S(=O)(=O)Nc2ccc3c(c2)C(=O)N([C@@H](C)CO)C[C@@H](C)[C@@H](CN(C)Cc2ccc(C(F)(F)F)cc2)OCCCC[C@H](C)O3)cc1`, for which the cytotoxicity call was “inactive”.

For the compound `CO[C@H]1O[C@H](COC(=O)NCCCCCC(=O)NO)[C@H](OC(=O)Nc2ccccc2)[C@H](OC(=O)Nc2ccccc2)[C@H]1OC(=O)Nc1ccccc1`, the cytotoxicity call is “inactive”. The entry for `COC(=O)[C@H](Cc1ccccc1)N1CC2=C[C@@H](C3CC3)n3c(=O)n(C)c(=O)n3[C@H]2[C@@H]1[C@@H](O)CCn1cc(COc2ccccc2/C=C(C)/C=C/C(=O)NO)nn1` is “inactive”; for `C[C@H](CO)N1C[C@H](C)[C@H](CN(C)C(=O)Nc2cccc3ccccc23)Oc2ccc(NS(=O)(=O)c3ccc(Cl)cc3)cc2CC1=O` it is “inactive”. With `COc1ccc(S(=O)(=O)Nc2ccc3c(c2)C(=O)N([C@@H](C)CO)C[C@@H](C)[C@@H](CN(C)CC2CCCCC2)OCCCC[C@@H](C)O3)cc1`, the cytotoxicity call was “active”. In the case of `Cc1ccc(S(=O)(=O)N(C)C[C@H]2Oc3ccc(NC(=O)Nc4ccc(C(F)(F)F)cc4)cc3CC(=O)N([C@H](C)CO)C[C@@H]2C)cc1`, the cytotoxicity call is “inactive”.

Take `O=C1CN(S(=O)(=O)Cc2ccccc2)C[C@H]2[C@H](c3ccc(C#Cc4cccc(F)c4)cc3)[C@@H](CO)N12`: the cytotoxicity call is “active”. Consider `C[C@H]1CN([C@@H](C)CO)S(=O)(=O)c2ccc(-c3cccc(F)c3)cc2O[C@H]1CN(C)S(C)(=O)=O`, for which the cytotoxicity call was “inactive”. In the case of `O=C(C[C@@H]1C[C@H]2c3cc(NC(=O)C4CCOCC4)ccc3O[C@H]2[C@@H](CO)O1)NCc1ccc2c(c1)OCO2` it was “inactive”. Regarding `C[C@H](CO)N1C[C@H](C)[C@@H](CN(C)Cc2ccncc2)Oc2ccc(NC(=O)Nc3ccc(C(F)(F)F)cc3)cc2C1=O`, the cytotoxicity call was “inactive”. The entry for `CN(C)CC(=O)N1CC(=O)N2[C@@H](CO)[C@@H](c3ccc(C#Cc4cccnc4)cc3)[C@@H]2C1` is “inactive”; for `Cc1noc(C)c1NC(=O)Nc1ccc2c(c1)C(=O)N([C@@H](C)CO)C[C@@H](C)[C@H](CN(C)C(=O)c1ccccc1)OCCCC[C@@H](C)O2` it is “inactive”. The entry for `CCC1=NCCO1` is “inactive”.

For `C[C@@H]1CN([C@H](C)CO)C(=O)c2cccc(NS(=O)(=O)c3cn(C)cn3)c2O[C@H]1CN(C)Cc1ccc(C(=O)O)cc1`, the cytotoxicity call was “inactive”. In the case of `C[C@H]1CN([C@@H](C)CO)C(=O)CCCn2cc(nn2)CO[C@H]1CN(C)C(=O)Nc1cccc(Oc2ccccn2)c1`, the cytotoxicity call is “inactive”.

As for `COc1ccccc1CNC(=O)C[C@@H]1C[C@H]2c3cc(NC(=O)c4ccc5c(c4)OCO5)ccc3O[C@H]2[C@H](CO)O1`, the cytotoxicity call is “inactive”. Take `NC(=O)CCN1CCn2c1nc1ccccc12`: the cytotoxicity call was “inactive”. Turning to `COc1ccc2c3c([nH]c2c1)[C@@H](CO)N(C[C@]13CCN(CC1)C(=O)Nc1ccc(cc1)F)C(=O)c1ccc(cc1)F`, the cytotoxicity call is “inactive”.

`C[C@H](CO)N1C[C@H](C)[C@@H](CN(C)S(=O)(=O)c2ccccc2)OCCCC[C@H](C)Oc2ccc(NC(=O)CCC(F)(F)F)cc2C1=O`: the cytotoxicity call is “inactive”. As to `C[C@@H]1CN([C@H](C)CO)C(=O)Cc2cc(NC(=O)Nc3cccc4ccccc34)ccc2O[C@H]1CN(C)Cc1ccc2c(c1)OCO2`, the cytotoxicity call was “inactive”. In the case of `CN(C)CC(=O)N1CC(=O)N2[C@@H](CO)[C@H](c3ccc(C#Cc4cccnc4)cc3)[C@@H]2C1` it was “inactive”. The entry for `C[C@@H]1CN([C@@H](C)CO)C(=O)c2cc(NC(=O)CCCCCC(=O)Nc3ccccc3N)ccc2O[C@H]1CN(C)S(=O)(=O)c1cn(C)cn1` is “inactive”. Take `O=C(c1ccco1)N1CCNCC1`: the cytotoxicity call is “inactive”. The entry for `C[C@H](CO)N1C[C@H](C)[C@H](CN(C)C(=O)Nc2cccc3ccccc23)Oc2ccc(NC(=O)Cn3cnnn3)cc2C1=O` is “inactive”. Regarding `COc1ccc(NC(=O)Nc2ccc3c(c2)C(=O)N([C@@H](C)CO)C[C@@H](C)[C@@H](CN(C)Cc2ccncc2)OCCCC[C@@H](C)O3)cc1`, the cytotoxicity call was “inactive”.

Regarding `CC(C)CC#Cc1cnc2c(c1)C(=O)N([C@H](C)CO)C[C@@H](C)[C@@H](CN(C)C(=O)c1ccc3c(c1)OCO3)O2`, the cytotoxicity call was “inactive”. As to `C[C@@H]1CCCCO[C@H](CN(C)CC2CCCCC2)[C@H](C)CN([C@H](C)CO)C(=O)c2cc(NC(=O)NC3CCCCC3)ccc2O1`, the cytotoxicity call was “active”.

As to `O=[N+]([O-])c1cncn1CCN1CCOCC1`, the cytotoxicity call is “inactive”. In the case of `O=C(CSc1nnc(-c2ccccc2)n1C1CCCCC1)Nc1ccc(S(=O)(=O)Nc2ccccn2)cc1` it was “inactive”; in that of `Cn1c(=O)c2cc(S(=O)(=O)N3CCOCC3)ccc2n(C)c1=O`, “inactive”; in that of `Nc1nc(=O)c2ncn([C@@H]3O[C@H](CO)[C@@H](O)[C@H]3O)c2[nH]1`, “inactive”. In the case of `COc1ccc(C#Cc2ccc3c(c2)O[C@H](CN(C)C(C)=O)[C@@H](C)CN([C@@H](C)CO)S3(=O)=O)cc1` it was “inactive”.

`C[C@H]1CN([C@@H](C)CO)C(=O)CCCn2nncc2CO[C@H]1CN(C)S(=O)(=O)c1ccc(Cl)cc1`: the cytotoxicity call was “active”. With `CCC[C@H](NC(=O)[C@@H]1[C@H]2CCC[C@H]2CN1C(=O)[C@@H](NC(=O)[C@@H](NC(=O)c1cnccn1)C1CCCCC1)C(C)(C)C)C(=O)C(=O)NC1CC1`, the cytotoxicity call was “active”. In the case of `C[C@@H]1CN([C@H](C)CO)C(=O)c2cc(NC(=O)Cc3ccccc3)ccc2O[C@@H](C)CCCCO[C@@H]1CN(C)C(=O)NC1CCCCC1` it was “inactive”; in that of `CC(C)NC(=O)N(C)C[C@H]1Oc2ccc(NS(=O)(=O)c3ccc(Cl)cc3)cc2CC(=O)N([C@H](C)CO)C[C@H]1C`, “inactive”. The entry for `COc1cccc(S(=O)(=O)N[C@@H]2C=C[C@H](CC(=O)NC3CCC3)O[C@H]2CO)c1` is “inactive”.

`C[C@@H]1CCCCO[C@H](CN(C)Cc2ccc(C(F)(F)F)cc2)[C@@H](C)CN([C@H](C)CO)C(=O)c2cc(NC(=O)C3CCCCC3)ccc2O1`: the cytotoxicity call is “active”. `C[C@@H]1CN([C@@H](C)CO)C(=O)Cc2cc(NC(=O)Cc3cn(C)c4ccccc34)ccc2O[C@H]1CN(C)Cc1ccc(Cl)c(Cl)c1`: the cytotoxicity call is “inactive”.

Consider `Nc1nc2nc[nH]c2c(=S)[nH]1` [listing 1 of 2 here], for which the cytotoxicity call was “inactive”.

As for `COc1ccc(-c2coc3cc(OC)ccc3c2=O)c(O)c1`, the cytotoxicity call was “inactive”.

For the compound `COc1ccc(-c2cc(C(F)F)nn2-c2ccc(S(N)(=O)=O)cc2)cc1F`, the cytotoxicity call was “inactive”. In the case of `Cc1ccc(S(=O)(=O)N(C)C[C@H]2OCCCC[C@H](C)Oc3ccc(NC(=O)C4CCCCC4)cc3C(=O)N([C@@H](C)CO)C[C@@H]2C)cc1` it was “active”; in that of `C[C@H]1CN([C@@H](C)CO)C(=O)Cc2cc(NC(=O)CCC(F)(F)F)ccc2O[C@@H]1CN(C)C(=O)Nc1cccc2ccccc12`, “inactive”. In the case of `COc1ccc(S(=O)(=O)Nc2ccc3c(c2)C(=O)N([C@H](C)CO)C[C@H](C)[C@@H](CN(C)C(=O)CCC(F)(F)F)OCCCC[C@H](C)O3)cc1` it was “inactive”; in that of `COC[C@H]1C[C@@H](c2nc(-c3ccc4c(c3)COc3cc5c(ccc6[nH]c([C@@H]7CC[C@H](C)N7C(=O)[C@@H](NC(=O)OC)C(C)C)nc65)cc3-4)c[nH]2)N(C(=O)[C@H](NC(=O)OC)c2ccccc2)C1`, “inactive”; in that of `C[C@@H]1CN([C@H](C)CO)C(=O)c2cccc(NC(=O)c3ccncc3)c2O[C@H]1CN(C)Cc1ccc(C(=O)O)cc1`, “inactive”.

On to `Cc1noc(C)c1S(=O)(=O)Nc1cccc2c1O[C@H](CN(C)C(=O)Nc1ccccc1)[C@H](C)CN([C@H](C)CO)C2=O`, for which the cytotoxicity call is “inactive”. In the case of `C[C@H](CO)N1C[C@H](C)[C@H](CN(C)S(=O)(=O)c2ccccc2)OCCCC[C@H](C)Oc2ccc(NC(=O)Nc3ccc(C(F)(F)F)cc3)cc2C1=O` it was “inactive”. Regarding `Nc1nnc(N[C@H]2CCCCNC2=O)[nH]1`, the cytotoxicity call was “inactive”. As to `C[C@@H]1CN([C@H](C)CO)C(=O)CCCn2cc(nn2)CO[C@@H]1CN(C)C(=O)Nc1ccc(N2CCCCC2)cc1`, the cytotoxicity call is “inactive”. On to `C[C@@H]1CN([C@@H](C)CO)C(=O)c2cc(NC(=O)Nc3ccc4c(c3)OCO4)ccc2O[C@H]1CN(C)C(=O)Nc1ccc(C(F)(F)F)cc1`, for which the cytotoxicity call was “inactive”. Regarding `O=C(C1CC1)N1CCCN(C(=O)C2CC2)CC1`, the cytotoxicity call was “inactive”. With `FC(F)(F)Oc1ccccc1`, the cytotoxicity call was “inactive”. In the case of `O=C1N(Cc2ccccc2)Cc2ccccc2C[C@@]12N=C(c1ccc(OCCCO)cc1)O[C@H]2c1ccccc1` it was “active”; in that of `CCC[C@@H](O)C#Cc1cnc2c(c1)C(=O)N([C@H](C)CO)C[C@H](C)[C@H](CN(C)S(=O)(=O)c1ccccc1)O2`, “inactive”. In the case of `COc1ccc(S(=O)(=O)N(C)C[C@@H]2Oc3ccc(NS(=O)(=O)c4c(C)noc4C)cc3CC(=O)N([C@@H](C)CO)C[C@H]2C)cc1` it was “inactive”; in that of `COc1cccc(S(=O)(=O)N(C)C[C@H]2Oc3ncc(C#CCC(C)C)cc3C(=O)N([C@H](C)CO)C[C@@H]2C)c1`, “active”. As to `OC[C@H]1O[C@@H](O[C@H]2[C@H](O)[C@@H](O)[C@@H](O)O[C@@H]2CO)[C@H](O)[C@@H](O)[C@@H]1O`, the cytotoxicity call was “inactive”. Regarding `Nc1nc2nc[nH]c2c(=S)[nH]1` [listing 2 of 2 here], the cytotoxicity call was “active”. With `C[C@@H]1CN([C@@H](C)CO)C(=O)c2cc(NC(=O)Cc3ccccc3)ccc2O[C@@H]1CN(C)C(=O)Nc1cccc2ccccc12`, the cytotoxicity call is “inactive”.
